Results taken from PubChem BioAssay AID1159580 (chemical genetic matrix, 2015).
The whole screen tested about 5,500 compounds, of which about 2,000 (36%) were called active. Not shown: some 18% with an inconclusive outcome. No stated cut-off is given here; in the data, active means normalized growth mostly below about 0.91 (no sharp cut-off); inconclusive means no clear call, values can overlap the other calls; inactive means mostly above about 0.92. Some of the results follow.

Assay: chemical genetic growth profiling, strain panel (AID 1159580);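 further: tested at 20 µM; growth read once vehicle control cultures reached saturation at 30 °C; 1 = growth at the plate median or of vehicle wells; lower values mean less growth of the strain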
Settings: growth OD

Measured: normalized growth

CC(=O)Oc1cccc(O)c1
inactive: S. cerevisiae deletion strains, locus YJR075W, strain HOC1, hits give low values 1 | S. cerevisiae deletion strains, locus YKL009W, strain mrt4, hits give low values 1.01 | S. cerevisiae deletion strains, locus YKL068W, hits give low values 1 | S. cerevisiae deletion strains, locus YKL085W, strain MDH1 (second series), hits give low values 1 | S. cerevisiae deletion strains, locus YKL085W, strain MDH1, hits give low values 1 | S. cerevisiae deletion strains, locus YKL160W, strain elf1, hits give low values 1.01 | S. cerevisiae deletion strains, locus YKL190W, strain CNB1, hits give low values 1 | S. cerevisiae deletion strains, locus YKR001C, strain vps1, hits give low values 1.02 | S. cerevisiae deletion strains, locus YKR026C, strain gcn3, hits give low values 1.01 | S. cerevisiae deletion strains, locus YKR091W, strain srl3, hits give low values 1.01 | S. cerevisiae deletion strains, locus YLL001W, strain dnm1, hits give low values 1.02 | S. cerevisiae deletion strains, locus YLL026W, hits give low values 1.01 | S. cerevisiae deletion strains, locus YLL041C, strain sdh2, hits give low values 1.01 | S. cerevisiae deletion strains, locus YLR027C, strain aat2, hits give low values 1.03 | S. cerevisiae deletion strains, locus YLR039C, strain RIC1, hits give low values 1.04 | S. cerevisiae deletion strains, locus YLR058C, strain SHM2, hits give low values 1.01 | S. cerevisiae deletion strains, locus YLR102C, strain apc9, hits give low values 1.01 | S. cerevisiae deletion strains, locus YLR113W, strain HOG1, hits give low values 0.982 | S. cerevisiae deletion strains, locus YLR221C, strain rsa3, hits give low values 1.03 | S. cerevisiae deletion strains, locus YLR258W, strain gsy2, hits give low values 1.02 | S. cerevisiae deletion strains, locus YLR262C, strain YPT6 (second series), hits give low values 1.04 | S. cerevisiae deletion strains, locus YLR262C, strain YPT6, hits give low values 1.05 | S. cerevisiae deletion strains, locus YLR268W, strain sec22, hits give low values 1.02 | S. cerevisiae deletion strains, locus YLR320W, strain mms22, hits give low values 1.04 | S. cerevisiae deletion strains, locus YLR330W, strain CHS5, hits give low values 1.01 | S. cerevisiae deletion strains, locus YLR342W, strain FKS1 (second series), hits give low values 1.01 | S. cerevisiae deletion strains, locus YLR342W, strain FKS1, hits give low values 1.03 | S. cerevisiae deletion strains, locus YLR357W, strain rsc2, hits give low values 1.02 | S. cerevisiae deletion strains, locus YLR370C, strain arc18, hits give low values 1.01 | S. cerevisiae deletion strains, locus YLR371W, strain rom2, hits give low values 1 | S. cerevisiae deletion strains, locus YLR384C, strain iki3, hits give low values 1.01 | S. cerevisiae deletion strains, locus YLR418C, strain cdc73, hits give low values 1.05 | S. cerevisiae deletion strains, locus YML016C, strain PPZ1, hits give low values 1.01 | S. cerevisiae deletion strains, locus YML032C, strain rad52, hits give low values 1.02 | S. cerevisiae deletion strains, locus YML120C, strain ndi1, hits give low values 1.01 | S. cerevisiae deletion strains, locus YML124C, strain tub3, hits give low values 1.01 | S. cerevisiae deletion strains, locus YMR058W, strain fet3, hits give low values 1.03 | S. cerevisiae deletion strains, locus YMR078C, strain ctf18, hits give low values 1.02 | S. cerevisiae deletion strains, locus YMR125W, strain sto1, hits give low values 1.03 | S. cerevisiae deletion strains, locus YMR129W, hits give low values 1.01 | S. cerevisiae deletion strains, locus YMR205C, strain PFK2, hits give low values 1.03 | S. cerevisiae deletion strains, locus YMR223W, strain ubp8, hits give low values 1.02 | S. cerevisiae deletion strains, locus YMR231W, strain pep5, hits give low values 1.01 | S. cerevisiae deletion strains, locus YMR263W, strain SAP30, hits give low values 1 | S. cerevisiae deletion strains, locus YMR307W, strain GAS1, hits give low values 0.985 | S. cerevisiae deletion strains, locus YNL067W, strain RPL9B, hits give low values 0.996 | S. cerevisiae deletion strains, locus YNL071W, strain lat1, hits give low values 1.02 | S. cerevisiae deletion strains, locus YNL128W, strain TEP1, hits give low values 1.01 | S. cerevisiae deletion strains, locus YNL183C, strain NPR1, hits give low values 0.938 | S. cerevisiae deletion strains, locus YNL209W, strain ssb2, hits give low values 1.04 | S. cerevisiae deletion strains, locus YNL233W, strain BNI4, hits give low values 0.993 | S. cerevisiae deletion strains, locus YNL248C, strain rpa49, hits give low values 1.03 | S. cerevisiae deletion strains, locus YNL250W, strain rad50, hits give low values 1.06 | S. cerevisiae deletion strains, locus YNL271C, strain bni1, hits give low values 1.01 | S. cerevisiae deletion strains, locus YNL298W, strain CLA4, hits give low values 1.03 | S. cerevisiae deletion strains, locus YNL307C, strain MCK1, hits give low values 1.02 | S. cerevisiae deletion strains, locus YNL322C, strain KRE1 (second series), hits give low values 1.01 | S. cerevisiae deletion strains, locus YNR049C, strain mso1, hits give low values 1 | S. cerevisiae deletion strains, locus YNR052C, strain pop2, hits give low values 1.01 | S. cerevisiae deletion strains, locus YOL006C, strain TOP1, hits give low values 0.999 | S. cerevisiae deletion strains, locus YOL012C, strain htz1 0.912 | S. cerevisiae deletion strains, locus YOL147C, strain pex11, hits give low values 1.01 | S. cerevisiae deletion strains, locus YOR001W, strain rrp6, hits give low values 1.05 | S. cerevisiae deletion strains, locus YOR061W, strain CKA2, hits give low values 1.01 | S. cerevisiae deletion strains, locus YOR069W, strain VPS5, hits give low values 1 | S. cerevisiae deletion strains, locus YOR070C, strain gyp1, hits give low values 1.02 | S. cerevisiae deletion strains, locus YOR080W, strain dia2, hits give low values 1.01 | S. cerevisiae deletion strains, locus YOR083W, strain WHI5, hits give low values 1.01 | S. cerevisiae deletion strains, locus YOR106W, strain vam3, hits give low values 1.02 | S. cerevisiae deletion strains, locus YOR136W, strain idh2, hits give low values 1.02 | S. cerevisiae deletion strains, locus YOR144C, strain elg1, hits give low values 1.01 | S. cerevisiae deletion strains, locus YOR184W, strain ser1, hits give low values 1.03 | S. cerevisiae deletion strains, locus YOR231W, strain MKK1, hits give low values 0.977 | S. cerevisiae deletion strains, locus YOR265W, strain rbl2, hits give low values 1 | S. cerevisiae deletion strains, locus YOR270C, strain vph1, hits give low values 1.07 | S. cerevisiae deletion strains, locus YOR290C, strain snf2, hits give low values 1.01 | S. cerevisiae deletion strains, locus YOR316C, strain cot1, hits give low values 1.01 | S. cerevisiae deletion strains, locus YPL051W, strain arl3, hits give low values 1.04 | S. cerevisiae deletion strains, locus YPL078C, strain atp4, hits give low values 1.03 | S. cerevisiae deletion strains, locus YPL106C, strain sse1, hits give low values 1.01 | S. cerevisiae deletion strains, locus YPL240C, strain hsp82, hits give low values 1.03 | S. cerevisiae deletion strains, locus YPL241C, strain CIN2, hits give low values 1.01 | S. cerevisiae deletion strains, locus YPL256C, strain CLN2, hits give low values 0.951 | S. cerevisiae deletion strains, locus YPR119W, strain clb2, hits give low values 1.01 | S. cerevisiae deletion strains, locus YPR141C, strain kar3, hits give low values 1.01 | S. cerevisiae deletion strains, locus YPR163C, strain tif3, hits give low values 1.02 | S. cerevisiae deletion strains, locus YPR167C, strain met16, hits give low values 1.01 | S. cerevisiae deletion strains, strain wtn01, hits give low values 1.03 | S. cerevisiae strains, strain wild type, hits give low values 1.01
